Measurements: PubChem BioAssay AID2540 (Sanford-Burnham Center for Chemical Genomics, 2010)
Hit rate of the full screen: of about 330,000 compounds, about 4,100 (1.2%) were called active. Rule as the data show it: active = inhibition above about 50%; inactive = the rest. Many of the other results were omitted from the sample, so actives are more common in it than they were.

Target: Sentrin-specific protease 8 (Homo sapiens) (UniProt Q96LD8)
Assay: blockers of human SENP8 peptidase activity – biochemical, luminescence, primary screen (AID 2540)
Conditions: purified SENP8, Z-RLRGG-aminoluciferin cleavage, at 10 µM, hits give high values

Sentrin-specific protease 8 (Homo sapiens), sequence (Q96LD8 whole entry, looked up): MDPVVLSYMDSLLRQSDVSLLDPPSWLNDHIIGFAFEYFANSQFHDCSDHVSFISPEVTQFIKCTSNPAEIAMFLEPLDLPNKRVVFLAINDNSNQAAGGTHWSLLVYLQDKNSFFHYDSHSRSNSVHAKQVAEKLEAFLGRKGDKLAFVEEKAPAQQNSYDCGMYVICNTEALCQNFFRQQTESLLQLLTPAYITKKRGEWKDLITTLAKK

| SMILES | inhibition |
| --- | --- |
| CC(CNc1ccc([N+](=O)[O-])c2cccnc12)Nc1c([N+](=O)[O-])cc(C(F)(F)F)cc1[N+](=O)[O-] (centres undefined) | -1.48% (inactive) |
| CCC1C/C(=C/c2cccs2)C(=O)/C(=C/c2cccs2)C1 (centres undefined) | -8.62% (inactive) |
| C=CCSc1nnc(Cn2c(=O)sc3ccccc32)n1C | -1.6% (inactive) |
| Cc1cnc(NC(=O)c2ccccn2)s1 | 66.9% (active) |
| COc1ccc(C2=Nc3cc(C)ccc3OC2)cc1 | 67.5% (active) |
| Cn1cc(-c2ccccc2)cc(C#N)c1=O | 3.36% (inactive) |
| CNc1nc(Nc2ccc(C)c(Cl)c2)nc(N)c1[N+](=O)[O-] | 96.8% (active) |
| Cc1cc(Nc2cc(N3CCN(C)CC3)nc(Sc3ccc(NC(=O)C4CC4)cc3)n2)n[nH]1 | -3.96% (inactive) |
| Cc1ccc2nc(-c3ccc(Br)cc3)cn2c1 | 74.4% (active) |
| O=C(CSc1ncnc2c1nnn2Cc1ccc(F)cc1)NC1CCCC1 | -8.4% (inactive) |
| N#Cc1ccc(OCC(=O)NC(=O)NC2CCS(=O)(=O)C2)cc1 (centres undefined) | 0.761% (inactive) |
| Oc1c(Cl)cc(Cl)c(Cl)c1Cc1c(O)c(Cl)cc(Cl)c1Cl | 28.5% (inactive) |
| COc1ccc(OC)c(NC(=O)Cn2c(=O)oc3ccccc32)c1 | -1.75% (inactive) |
| COc1ccc(C(=O)Nc2ccccc2C(=O)N2CCN(c3ccccc3)CC2)cc1 | 0.756% (inactive) |
| CCCn1c(C)cc(/C=C(\C#N)C(=O)OCC(=O)Nc2cc(OC)c(OC)c(OC)c2)c1C | 1.35% (inactive) |
| O=C(C[C@@H]1C/C=C\CCC(=O)OC[C@@H]2CCCN2C1=O)NCCO | -14.7% (inactive) |
| O=C(/C=C/c1ccco1)NC(=S)Nc1ccccc1Br | -6.97% (inactive) |
| Clc1ccc(-n2nnnc2CN2CCCCC2)cc1Cl | -12% (inactive) |
| CC(C)n1cnc2c(NCc3ccccc3)cc(OCC3CCN(C)CC3)cc21 | 44.5% (inactive) |
| O=C1N/C(=C/c2cccs2)C(=O)N1Cc1ccc(F)cc1 | -10% (inactive) |
| Cc1ccc(C)c(NC(=O)CN(C)C(=O)c2ccc3ncsc3c2)c1 | -13.6% (inactive) |
| O=C(O)C(F)(F)C(NCc1ccccc1)c1ccccc1 (centres undefined) | -6.64% (inactive) |

| SMILES | inhibition |
| --- | --- |
| Cc1nc2nc(CSc3nc4ccccc4s3)cc(=O)n2[nH]1 | -14.3% (inactive) |
| Cc1cccc(/C(N)=N/OC(=O)c2ccccc2Cl)c1 | 94.7% (active) |
| Fc1ccccc1-c1cc2cc3c(cc2cn1)OCO3 | 70.8% (active) |
| Cc1ccc(CNC(=O)CCNS(=O)(=O)c2ccc(Br)s2)cc1 | -3.11% (inactive) |
| Cc1cccc(C)c1NC(=O)CNC(=O)c1ccc2c(c1)OCCO2 | -10.7% (inactive) |
| CCOc1nnc(C)c2c(C)n(-c3cccc(Cl)c3)nc12 | 8.66% (inactive) |
| CC(C)c1ccc(C(=O)OC2CCOC2=O)cc1 (centres undefined) | 2.09% (inactive) |
| O=C(CN1CCN(c2ccccc2F)CC1)c1ccc2c(c1)OCO2 | -9.99% (inactive) |
| CC1CN(C(=S)SCC(=O)c2ccccc2)CC(C)O1 (centres undefined) | 1.35% (inactive) |
| CCOc1ccc(NC(=O)C/C(C)=N/NC(=O)Cc2cccs2)cc1 | -7.21% (inactive) |
| CCCCCc1ccc(-c2ccc(C(=O)O)cc2)nc1 | 92.4% (active) |
| COc1ccc(OC)c2sc(NC(=O)C3COc4ccccc4O3)nc12 (centres undefined) | -14.6% (inactive) |
| COc1ccc(C(=O)Nc2cc(C)ccc2NC(=O)COc2ccccc2)cc1 | -2.67% (inactive) |
| CN(C)CCCN(C(=O)c1ccc(S(=O)(=O)N2CCCCCC2)cc1)c1nc2cc3c(cc2s1)OCCO3 | 6.61% (inactive) |
| CCCCC(CC)C(=O)Nc1ccc(Cl)cn1 (centres undefined) | 7.93% (inactive) |
| CCN1CC=C2C(C#N)=C(N)C(C#N)(C#N)[C@H](c3ccoc3)[C@H]2C1 | 50.7% (active) |
| CC(C(=O)N1CCOCC1)N1c2cccc3cccc(c23)S1(=O)=O (centres undefined) | 3.41% (inactive) |
| N/C(=N\OC(=O)CC1CCCCC1)c1ccccc1 | 18.2% (inactive) |
| c1ccc2[nH]c(-c3nc4ccccc4[nH]3)nc2c1 | 92.4% (active) |
| O=[N+]([O-])c1c(NCCO)cc(Sc2nc3ccccc3s2)c2nonc12 | 85% (active) |
| Cc1cc(N/C=C\C(=O)c2ccc(Cl)c(Cl)c2)no1 | -16.9% (inactive) |
| Cc1ccccc1N1CC(c2nc3ccccc3[nH]2)CC1=O (centres undefined) | 2.73% (inactive) |

| SMILES | inhibition |
| --- | --- |
| Cc1ccc(C(c2nnnn2CS(=O)(=O)c2ccc(C)cc2)N2CCC(C)CC2)cc1 (centres undefined) | 4.98% (inactive) |
| CCC(C)Cn1c(O)cc2nn(-c3nc4ccccc4s3)c(=O)c-2c1C (centres undefined) | 48% (inactive) |
| CCC1(CC)NC(=O)N(Cc2nc3ccccc3s2)C1=O | -5% (inactive) |
| Cc1cccc(CN2CCC(CNC(=O)Nc3ccc(F)c(Cl)c3)CC2)c1 | -1.33% (inactive) |
| CCN(CC)C(=O)CSc1ncnc2c1cnn2-c1ccccc1 | 2.66% (inactive) |
| COc1cccc(C(=O)Nc2nnc(S(=O)(=O)N3CCCCC3)s2)c1 | -11% (inactive) |
| COc1ccc(/C=C/c2noc(-c3ccccc3OC(C)=O)n2)cc1 | 88.3% (active) |
| CC(C)n1c(COc2ccccc2)nc2ccccc21 | -6.45% (inactive) |
| O=C(Nc1ccc(Cl)cn1)c1cnn2cccnc12 | -0.161% (inactive) |
| Cc1ccc(NC(=O)c2ccc(S(=O)(=O)NCC3CCCO3)cc2)cc1C (centres undefined) | 9.11% (inactive) |
| Cc1ccc(O)c(NC(=S)NC(=O)COc2ccc(Br)cc2)c1 | -5.01% (inactive) |
| CCCc1ccc(OCCNC(=O)c2ccccc2Br)cc1 | 7.2% (inactive) |
| CCC(C)(C)c1ccc(Oc2ccc(NC(=O)COC(=O)C3=COCCO3)cc2)cc1 | -2.31% (inactive) |
| O=C(/C=C/c1ccc2c(c1)OCO2)NCc1ccc(F)cc1 | -4.04% (inactive) |
| CCCCN(C(=O)CCNC(=O)NC12CC3CC(CC(C3)C1)C2)c1c(N)n(CCCC)c(=O)[nH]c1=O | -4.31% (inactive) |
| CC(NC(=O)Nc1ccccc1)C(c1cccs1)N1CCN(c2ccccc2)CC1 (centres undefined) | -7.79% (inactive) |
| COc1ccc(-c2csc(NC(=O)COC(=O)Cc3ccc(Cl)cc3Cl)n2)cc1 | 2.3% (inactive) |
| O=C(Nc1cccc2ccccc12)c1onc2c1CCCC2 | 71.5% (active) |
| CC(OC(=O)CNC(=O)c1cccc(F)c1)C(=O)NC1CCCCC1C (centres undefined) | -11.2% (inactive) |
| O=C(c1ccc(F)cc1)n1c(=S)nc2ccccn21 | 64.1% (active) |
